Assay outcomes as filed in PubChem.
sEH inh = soluble epoxide hydrolase inhibitors, primary screen, biochemical, human sEH; Bifunctional epoxide hydrolase 2 (Homo sapiens), P34913; recombinant human sEH enzymatic activity assay; inhibition, % at 2 µM; 91,000 compounds, 0.34% hits; AID 707, 2007; in the data active means inhibition above about 80%
Target sequence (P34913 whole entry, looked up): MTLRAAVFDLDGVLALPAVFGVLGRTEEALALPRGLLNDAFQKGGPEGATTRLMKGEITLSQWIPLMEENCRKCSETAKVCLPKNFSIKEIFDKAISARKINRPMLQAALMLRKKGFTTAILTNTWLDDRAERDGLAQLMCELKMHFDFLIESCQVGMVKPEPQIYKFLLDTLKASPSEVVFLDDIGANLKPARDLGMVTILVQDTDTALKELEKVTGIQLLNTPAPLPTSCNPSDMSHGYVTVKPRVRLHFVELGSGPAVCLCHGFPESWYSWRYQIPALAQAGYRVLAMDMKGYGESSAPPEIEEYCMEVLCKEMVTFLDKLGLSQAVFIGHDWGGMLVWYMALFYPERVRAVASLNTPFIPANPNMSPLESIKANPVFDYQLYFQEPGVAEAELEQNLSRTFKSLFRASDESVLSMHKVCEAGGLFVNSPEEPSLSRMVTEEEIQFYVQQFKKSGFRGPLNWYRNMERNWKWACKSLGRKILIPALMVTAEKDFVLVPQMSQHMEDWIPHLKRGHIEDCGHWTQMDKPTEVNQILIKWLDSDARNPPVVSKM
CYP2C9 inhib = blockers of cytochrome P450 2C9 activity – biochemical, luminescence, ADME assay, primary screen | P11712 | CYP2C9 Supersomes, luciferin-H conversion | inhibition, % at 5 µM | 96,000 compounds, 20% hits | AID 777, 2007;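 active means blocking of liver enzyme CYP2C9 beyond about 50% at 5 µM, limit read from the data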
CYP2C19 inhib = blockers of cytochrome P450 2C19 activity – biochemical, luminescence, ADME assay, primary screen | CYP2C19 Supersomes, luciferin-H EGE luminescence, 30 min | P33261 | AID 778, 2007 | 96,000 compounds, 21% hits | inhibition, % at 5 µM;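 active means CYP2C19 inhibition above a set limit at 5 µM in the primary screen, cut at about 50% in these data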;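 further: plate controls were negative control wells for no effect and 2.5 mM tranylcypromine positive control for full effect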
sEH act = soluble epoxide hydrolase activators, primary screen, biochemical, human sEH | purified human sEH enzymatic activity, activator screen | activation, % at 2 µM | Bifunctional epoxide hydrolase 2 (Homo sapiens), P34913 | 91,000 compounds, 0.04% hits; in the data active means activation above about 37%
CYP2C19 act = human CYP2C19 activators, primary screen, biochemical, luminescence. recombinant CYP2C19, luciferin-H EGE luminescence; stronger effect = higher value; 0 = fully inhibited enzyme, 1 = untreated enzyme. activation factor at 5 µM. 96,000 tested, under 10 active;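 active means activation factor of at least 2 at 5 µM in the primary screen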;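 further: 0 = wells with 2.5 mM tranylcypromine and 1 = vehicle-only wells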
CYP2C9 act = human CYP2C9 activators, primary screen, biochemical, luminescence; 96,000 compounds, 1.4% hits; AID 1024, 2008; activation factor at 5 µM; Cytochrome P450 2C9 (Homo sapiens), P11712; recombinant CYP2C9, luciferin-H conversion; stronger effect = higher value; factor 1 = untreated enzyme, 0 = blocked;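 active means activation factor of 2 or more for CYP2C9 at a 5 µM dose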;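 further: 0 = sulfaphenazole-blocked wells and 1 = vehicle-only wells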
* marks the source's active call; other numbers are inactive results; . = no result shown. Rows were chosen to be rich in hits. Some 27% of all compounds tested hit in one or more screens of this group.

SMILES	sEH inh	CYP2C9 inhib	CYP2C19 inhib	sEH act	CYP2C19 act	CYP2C9 act
CCOC(=O)c1ccc(S(=O)(=O)N2CCN(CC(=O)NC(=O)NC3CCCCC3)CC2)cc1	-1	60*	16	0	0.8	0.4
Cc1onc(-c2ccccc2Cl)c1C(=O)N1CCCCC1C(=O)O (stereo not drawn)	16	1	10	-15	0.9	1
CCOC(=O)NC(=O)/C(C#N)=N\Nc1ccc(Cl)cc1	-4	11	-10	1	1.1	0.9
COc1ccccc1C(=O)NCC(=O)OC(C)C(=O)NC(=O)NC1CCCCC1 (stereo not drawn)	0	-31	0	-2	1	1.3
CC(NC(=O)c1ccccc1)c1nc2ccccc2n1Cc1ccc(C#N)cc1 (stereo not drawn)	-13	49	30	13	0.7	0.5
NC(=O)c1ccc(-n2nnnc2SCc2ccccc2)cc1	.	46	87*	.	0.1	0.5
O=C(CN1CCCCCC1)Nc1ccc(F)c(F)c1	2	.	.	3	.	.
CC1(C)CC(C(=O)Nc2nccs2)CCO1 (stereo not drawn)	-25	-3	27	24	0.7	1
CCn1c(=O)c(=O)n(CC)c2cc(S(=O)(=O)Nc3cccc(OC)c3)ccc21	1	87*	49	0	0.5	0.1
COc1ccc(N/N=C(/C#N)S(=O)(=O)c2nsc(C)c2C#N)cc1	3	82*	9	-1	0.9	0.2
CCNc1nc(NCC)nc(C(=O)NN)n1	4	.	.	-1	.	.
COc1ccc(S(=O)(=O)NCCSC(C)(C)C)c(Cl)c1Cl	-1	-218	94*	3	0.1	3.2*
Cc1cc(C)cc(C(=O)O/N=C(\N)c2ccc(Br)cc2)c1	2	-247	-13	-4	1.1	3.5*
O=C(CCC(=O)NC1CCCCCCC1)Nc1nnc(C(F)(F)F)s1	9	83*	36	-10	0.6	0.2
CCOC(=O)C(C)Sc1nnc(Cn2c(=O)sc3ccccc32)n1-c1ccccc1 (stereo not drawn)	2	80*	69*	-3	0.3	0.2
CC(=O)Nc1ccc(S(=O)(=O)N2CCN(CC(O)COc3ccc4ccccc4c3)CC2)cc1 (stereo not drawn)	11	87*	87*	-9	0.1	0.1
O=C(Nc1cnn(C23CC4CC(CC(C4)C2)C3)c1)c1cnn2c(C(F)(F)F)cc(-c3ccco3)nc12	-5	78*	65*	6	0.4	0.2
N#CC1=C(N)Oc2cc(N)ccc2C1C1CCCCC1 (stereo not drawn)	22	31	84*	-18	0.2	0.7
O=C(Cn1cnc([N+](=O)[O-])c1)Nc1cc(Oc2ccc(Cl)cc2Cl)cc([N+](=O)[O-])c1	24	.	.	-22	.	.
Cc1ccc2c(c1)NC(=O)C(CC(=O)NCCCN1CCN(c3cc(C)ccc3C)CC1)O2 (stereo not drawn)	.	11	7	.	0.9	0.9
Cc1cc(C)c(NC(=O)CS(=O)CC(=O)NC2CCCc3ccccc32)c(C)c1 (stereo not drawn)	10	-19	-4	-8	1	1.2
CC(NC(=O)c1cc(-c2ccc(Br)cc2)on1)c1ccccc1 (stereo not drawn)	-17	19	4	17	1	0.8
N#Cc1cc2ccccc2nc1SCc1cccnc1	.	40	52*	.	0.5	0.6
Cc1c(Br)cc(C(=O)OC2CCN(C)CC2)c(C)c1C	-3	-126	22	5	0.8	2.3*
COc1ccc(S(=O)(=O)Cc2ccccc2)cc1N	.	-120	62*	.	0.4	2.2*
SMILES	sEH inh	CYP2C9 inhib	CYP2C19 inhib	sEH act	CYP2C19 act	CYP2C9 act
O=C(COC(=O)C1CC2C=CC1C2)NCc1ccco1 (stereo not drawn)	1	16	64*	0	0.4	0.8
Cc1nnc(NC(=O)Oc2ccccc2)s1	-16	-14	-8	14	1.1	1.1
COc1ccc(CCNc2oc(COc3ccccc3)nc2C#N)cc1	.	70*	50	.	0.5	0.3
CCN(c1ccc2c(c1)OCO2)S(=O)(=O)c1cc(Br)cc2c1N(C(C)=O)CC2	7	-43	56*	-4	0.4	1.4
CCC1(COC(=O)Nc2cccc(Cl)c2)COC1	15	8	48	-15	0.5	0.9
CCc1cc2ccc(C)cc2nc1SCC(=O)N1CCN(C(=O)c2ccco2)CC1	7	94*	65*	-4	0.3	0.1
COc1cc2[nH]c(=O)n(CCCCCC(=O)NCCCN3CCC(C)CC3)c(=O)c2cc1OC	-6	.	.	5	.	.
CC(C)(C)NC(=O)C12CCC(C)(c3nc4ccccc4nc31)C2(C)C (stereo not drawn)	-4	19	22	5	0.8	0.8
NC(=O)C1CCN(C(=O)CN2CCc3ccccc32)CC1	14	0	11	-16	0.9	1
Fc1ccc(-c2nnc3ccc(N4CCCC4)nn23)cc1	.	28	-1	.	1	0.7
Cc1ccc(Cl)cc1N1CCN(S(=O)(=O)c2cccc(S(=O)(=O)N3CCCC3)c2)CC1	.	87*	64*	.	0.4	0.1
N#Cc1c(SCC(N)=O)nc2c(c1-c1ccc(OCc3ccccc3)cc1)CCCC2	-4	.	.	7	.	.
CCn1c(SCC(=O)Nc2nc3c(s2)CCCC3)nnc1-c1ccccc1	-11	88*	81*	8	0.2	0.1
O=c1[nH]cnc2c1N1CCC2CC1	-4	15	1	6	1	0.8
CCCNc1nc(Nc2ccc(C)cc2)nc(N2CCCC2)n1	-9	22	-4	12	1	0.8
Cc1c(NC(=O)OCCSc2nc(N(C)C)nc(N(C)C)n2)sc(=S)n1C	0	5	14	2	0.9	0.9
